Experiment [1] is described as follows: BSK_CASM3C_SRB: Viability Assessment in the BioMAP Diversity Plus: CASM3C Assay (AID 2283050).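 Note: total protein by SRB staining as cytotoxicity measure in parallel cultures; cells exposed to compound for 24 h.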 The conditions noted are these: primary human coronary artery smooth muscle cells.
Read-out in experiment [2]: Thrombomodulin, THBD (gene 7056)
The experiment can be described thus: BSK_CASM3C_Thrombomodulin: BioMAP Diversity Plus: CASM3C Assay for Thrombomodulin Biomarker Activity (AID 2283051).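 Note: thrombomodulin protein level measured by ELISA 24 h after dosing.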 Conditions: primary human coronary artery smooth muscle cells; actives raise or lower the signal.

Read-out in experiment [3]: Tissue Factor, F3 (gene 2152)
The experiment can be described thus: BSK_CASM3C_TissueFactor: BioMAP Diversity Plus: CASM3C Assay for Tissue Factor Biomarker Activity (AID 2283052).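 Note: cell surface tissue factor protein level read by ELISA.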 Conditions: primary human coronary artery smooth muscle cells; actives raise or lower the signal.

Read-out in experiment [4]: Interferon-gamma inducible Protein 10 (IP10), CXCL10 (gene 3627)
Put plainly: BSK_hDFCGF_IP10: BioMAP Diversity Plus: hDFCGF Assay for Interferon-gamma inducible Protein 10 (IP10) Biomarker Activity (AID 2283053). The conditions noted are these: primary human foreskin fibroblasts; actives raise or lower the signal. The gist of the method: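 ELISA read-out of IP-10 (CXCL10) from primary human skin fibroblasts, 24 h after compound addition. Gain or loss of signal versus DMSO baseline, bidirectional curve fitting.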

Read-out in experiment [5]: Urokinase-type plasminogen activator receptor (uPAR), PLAUR (gene 5329)
The experiment can be described thus: BSK_CASM3C_uPAR: BioMAP Diversity Plus: CASM3C Assay for Urokinase-type plasminogen activator receptor (uPAR) Biomarker Activity (AID 2283054).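 Note: cell-surface uPAR protein level quantified by ELISA.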 Conditions: primary human coronary artery smooth muscle cells; actives raise or lower the signal.

Read-out in experiment [6]: Vascular cell adhesion molecule 1 (VCAM1), VCAM1 (gene 7412)
Put plainly: BSK_CASM3C_VCAM1: BioMAP Diversity Plus: CASM3C Assay for Vascular cell adhesion molecule 1 (VCAM1) Biomarker Activity (AID 2283055).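 Note: VCAM-1 protein level quantified by ELISA on the cells.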 The conditions noted are these: primary human coronary artery smooth muscle cells; actives raise or lower the signal.

Read-out in experiment [7]: Collagen III, COL3A1 (gene 1281)
Put plainly: BSK_hDFCGF_CollagenIII: BioMAP Diversity Plus: hDFCGF Assay for Collagen III Biomarker Activity (AID 2283056). Conditions: primary human foreskin fibroblasts; actives raise or lower the signal. The gist of the method: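 Human foreskin primary fibroblasts were exposed to test chemicals for 24 h, after which collagen III was quantified by ELISA. Activity was fitted bidirectionally against DMSO as negative control and baseline.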

Read-out in experiment [8]: Epidermal growth factor receptor (EGFR), EGFR (gene 1956)
Put plainly: BSK_hDFCGF_EGFR: BioMAP Diversity Plus: hDFCGF Assay for Epidermal growth factor receptor (EGFR) Biomarker Activity (AID 2283057). Conditions: primary human foreskin fibroblasts; actives raise or lower the signal. In outline:
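ELISA readout of EGFR on human dermal fibroblasts (primary foreskin cells), 24 h post-dosing; bidirectional curve fit vs DMSO baseline, gain or loss of signal scored.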

Read-out in experiment [9]: Interleukin-8 (IL8), CXCL8 (gene 3576)
The experiment can be described thus: BSK_hDFCGF_IL8: BioMAP Diversity Plus: hDFCGF Assay for Interleukin-8 (IL8) Biomarker Activity (AID 2283058). Conditions: primary human foreskin fibroblasts; actives raise or lower the signal. In outline:
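hDFCGF human dermal fibroblasts; 24 h chemical exposure; IL-8 by ELISA; bidirectional curve fit vs DMSO baseline; gain or loss of signal scored.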

Experiment [10] is described as follows: BSK_hDFCGF_Proliferation: Cell Proliferation Assessment in the BioMAP Diversity Plus: hDFCGF Assay (AID 2283059).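 Note: curves fitted for both rise and fall of signal versus DMSO baseline.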 The conditions noted are these: primary human foreskin fibroblasts. In outline:
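Primary human foreskin fibroblasts, sub-confluent; […]; 10% TCA fix, 0.1% SRB stain, A560 total protein. Gain/loss fitted bidirectionally vs DMSO control.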

Structures are written as SMILES. The source made the active and inactive calls. Rule for the calls: active = hit-call score of the fitted dose curve at least 0.9, where 1 is the maximum; inactive = score below 0.9.

For orientation: AC50 means the midpoint of the concentration-response curve, whichever way the signal moves. With `Cc1cc(O)c(C(C)(C)C)cc1C(C)(C)C`, the AC50 is 4.99 µM (active) in experiment [1]; 12 µM (active) in experiment [2]; 3.61 µM (active) in [3]; 6.51 µM (active) in experiment [4]; 8.38 µM (active) in [5]; 4.81 µM (active) in experiment [6]. Also, the figures for the half-maximal activity concentration (AC50) in experiment [7] and in experiment [10] were 1.92 µM (active) and 1.78 µM (active), respectively. The outcome in [8] and in experiment [9] was inactive.

As to `O=C(O)C(F)(F)OC(F)(F)C(F)(F)OC(F)(F)C(F)(F)OC(F)(F)F`, the result in experiment [1], in experiment [2], in [3], in [4], in [5] and in experiment [6] was inactive. In addition, the outcome in experiment [7], in experiment [8], in [9] and in [10] was inactive.

With `Cc1ccc(O)c(-n2nc3ccccc3n2)c1`, the outcome in experiment [1], in [2], in [3], in [4], in experiment [5] and in experiment [6] was inactive. Besides, the result in experiment [7], in experiment [8], in [9] and in [10] was inactive.

Turning to `NC(=O)C(F)(F)C(F)(F)C(F)(F)C(F)(F)C(N)=O`, the result in [1], in experiment [2], in [3], in experiment [4], in [5] and in [6] was inactive. Besides, the outcome in [7], in experiment [8], in [9] and in experiment [10] was inactive.

As to `O=C=Nc1cccc2c(N=C=O)cccc12`, the outcome in experiment [1], in experiment [2], in [3], in [4], in experiment [5] and in experiment [6] was inactive. The result in [7], in experiment [8], in [9] and in experiment [10] was inactive.

On to `OCCCCC(F)(F)C(F)(F)C(F)(F)C(F)(F)F`, for which the result in experiment [1], in [2], in experiment [3], in experiment [4], in experiment [5] and in experiment [6] was inactive. The outcome in experiment [7], in experiment [8], in [9] and in [10] was inactive.

Regarding `CCN(CC)c1ccc2c(c1)Oc1cc(N(CC)CC)ccc1C21OC(=O)c2ccccc21`, the result in [1], in experiment [2], in experiment [3], in experiment [4], in experiment [5] and in experiment [8] was inactive. For the same compound, in [9], the result was inactive. The AC50 was 1.98 µM (active) in [6], 10 µM (active) in [7] and 10.5 µM (active) in experiment [10].

Regarding `O=S(=O)(O)CCC(F)(F)C(F)(F)C(F)(F)C(F)(F)C(F)(F)C(F)(F)C(F)(F)C(F)(F)F`, the result in experiment [1], in [2], in experiment [3], in [4], in [5] and in experiment [6] was inactive. The outcome in experiment [7], in experiment [8], in experiment [9] and in experiment [10] was inactive.

With `CC(C)(C)c1cc(CCC(=O)NCCCCCCNC(=O)CCc2cc(C(C)(C)C)c(O)c(C(C)(C)C)c2)cc(C(C)(C)C)c1O`, the outcome in [1], in experiment [2], in experiment [3], in experiment [4], in experiment [5] and in experiment [6] was inactive. Besides, the outcome in [7], in experiment [8], in experiment [9] and in experiment [10] was inactive.

`NC(=O)C(F)(F)C(F)(F)C(F)(F)C(F)(F)C(F)(F)C(F)(F)C(F)(F)F`: the result in experiment [1], in experiment [2], in experiment [3], in experiment [4], in experiment [5] and in experiment [6] was inactive. The result in [7], in experiment [8], in [9] and in experiment [10] was inactive.

For the compound `CCN(CC)c1ccc(N=Nc2ccccc2)cc1`, the AC50 is 20 µM (active) in experiment [1]; 11.3 µM (active) in experiment [2]; 3.04 µM (active) in [6]; 3.65 µM (active) in experiment [7]; 8.62 µM (active) in experiment [10]. Also, the outcome in [3], in experiment [4], in experiment [5], in experiment [8] and in experiment [9] was inactive.

In the case of `NCC(F)(F)C(F)(F)C(F)(F)C(F)(F)C(F)(F)C(F)(F)C(F)(F)C(F)(F)F`, the outcome in [1], in [2], in experiment [3], in [4], in experiment [5] and in experiment [6] was inactive. Moreover, the result in [7], in experiment [8], in experiment [9] and in experiment [10] was inactive.

Regarding `O=C(F)C1(F)C(F)(F)C(F)(F)C(F)(F)C(F)(F)C1(F)F`, the result in experiment [1], in experiment [2], in experiment [3], in [4], in [5] and in [6] was inactive. Moreover, the outcome in experiment [7], in [8], in [9] and in experiment [10] was inactive.

With `NC(=O)C(F)(F)C(F)(F)C(F)(F)F`, the outcome in [1], in experiment [2], in experiment [3], in experiment [4], in experiment [5] and in experiment [6] was inactive. Further, the result in experiment [7], in [8], in [9] and in experiment [10] was inactive.

In the case of `NC(=O)C(F)(F)C(F)(F)C(F)(F)C(F)F`, the result in experiment [1], in [2], in [3], in experiment [4], in experiment [5] and in experiment [6] was inactive. Besides, the result in experiment [7], in experiment [8], in experiment [9] and in experiment [10] was inactive.

With `Cc1cnccn1`, the outcome in experiment [1], in experiment [2], in experiment [3], in [4], in experiment [5] and in experiment [6] was inactive. Further, the outcome in experiment [7], in experiment [8], in experiment [9] and in [10] was inactive.

Take `O=C(O)C(F)(F)C(F)(F)C(F)(F)OC(F)(F)F`: the result in [1], in [2], in [3], in experiment [4], in experiment [5] and in experiment [6] was inactive. Besides, the result in experiment [7], in experiment [8], in experiment [9] and in experiment [10] was inactive.

These data come from PubChem BioAssay (EPA / NIEHS).
